Data reported in PubChem BioAssay AID1508600 (Functional Genomics Laboratory (NCATS/FGL), 2020).
Hit rate of the full screen: of about 53,000 sequences, about 3,700 (7%) were called active. This is one part of a sample in which actives are shown more often than they occur. Values without a mark were called inactive.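 Rule for the calls: active = gene knockdowns whose robust z-score for IL-1 alpha signal is at least 2 or at most -2, so actives lie on both sides; inactive = the rest.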

Experiment: Components of the Cytosolic LPS Sensing Pathway: Gene Identification via Genome-wide siRNA Screen;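 note: robust z of the log signal after scaling to non-targeting control siRNA wells of the plate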
Conditions: RAW264.7 macrophages, IL-1a HTRF, actives lie on both sides, screened at 100 nM (by protocol), cells primed 5 h with Pam3CSK4 first
Method in brief: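 IL-1a HTRF of supernatants after 24 hour LipidA transfection of Pam3CSK4-primed (5 hours) RAW264.7 cells, 48h post-siRNA transfection (100 nM). Scores: percent of plate negative-control median, then log-based robust z-score.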
For “GGAAACCUACCGUUACCUATT against Kcnj5”, the z-score was -0.181. For “GGUAUAGCCACAGGUACAUTT against Phxr5”, the z-score was -0.368. With CGGCACUGUCAUAAGUGUGTT against Utp4 the z-score was 2.39 (active). GGAAAACACACUUUUCUUUTT against Thap2 gave a z-score of -0.119. GCUUUAUGGAUCUACCAAATT against Fbxl3 gave a z-score of 1.81. For GGACCUUAAGAGAUAUCAATT against Acsm4, the z-score was 2.9 (active). GGGAGAAACCAUUUCAAGATT against Gm5084 gave a z-score of 0.0759. For CCAAGUUUUCAAAACAAACTT against Aqp3, the z-score was -0.0587. In the case of GCCAUGAUGACUAACCUUATT against Dbpht2, the z-score is reported as -1.27. For GGUAUGUAACGGUAUUUAATT against Gja1, the z-score was 2.66 (active). GGACAAAAUAAUGCUUUCUTT against Cnnm1 showed a z-score of 0.0436. GGACUUUGUGAUCUUUCCATT against Pias2 gave a z-score of -0.57. In the case of GGAAACUUCAGACUAGUCATT against Eif2s3y, the z-score is reported as -0.0291. With GGAUGUUGGCAGCCGAACATT against St3gal2 the z-score was -0.684. For GCUAUCCCUUUAUGUAACATT against Prl7b1, the z-score was -0.224. CCCGUUGCUUUAGAGCUCUTT against Dph2 showed a z-score of 0.912. Work on GGUGACCAAGCAGAUAACATT against Prcc yielded a z-score of -1.19. GGAAGCUACAUGCUGUUCCTT against Anln showed a z-score of 0.737. CCAAAAGCAUAUCAGUCGGTT against Olfr1122 gave a z-score of 1.48. For GGGAGAGUAAUGUGGACAUTT against Slc37a2, the z-score was 3.86 (active). In the case of CCACGCUACCUUCAAGAGATT against Clec14a, the z-score is reported as 0.946. Work on GCUGAAAGGAAUGUGCUCATT against Hspa8 yielded a z-score of -1.57. For GCCCUGAAGCCUAUAAUCATT against Nhlrc1, the z-score was 2.34 (active). CGGGUGAUGCCUAUGUCAUTT against Gsn showed a z-score of 0.837. In the case of CGGUUAACUGGAAAGUGCGTT against Tmem132e, the z-score is reported as 2.99 (active). With GGAAUGUUUCUUUAUCACATT against Slc35e4 the z-score was -0.837. In the case of GGGUACCUGUGGUUUUUGUTT against Hdhd5, the z-score is reported as -0.481. For CGGCAGAUGCAUUCAGGAUTT against Ccdc125, the z-score was 0.0172. In the case of CGAGCCCAUGUCAGAUCAGTT against Minar1, the z-score is reported as -2.33 (active). For CCCUUAAGUCUUUUUCCUATT against Celf2, the z-score was -1.09. With GGUGAAGAAAGUCAAGAAGTT against Spi1 the z-score was -2.46 (active). Work on UGCGGUUGAAUUCUCCCAUTT against Fbll1 yielded a z-score of -0.525. GGGAGAUAAAAAGUUAAGGTT against Bclaf1 gave a z-score of 1.38. With CCUUUUGUUUUACCUACUCTT against Tbx22 the z-score was 2.32 (active). For CCACUGUGCUCAAUUUGCATT against Slc9a2, the z-score was -0.372. In the case of GGUUCAACGCAAAGUUCGCTT against Aldh4a1, the z-score is reported as 0.347. For GGCGAAAUCUGCUAGAGUATT against Tppp3, the z-score was 2.3 (active). GGUAACAAAUGCUGUUUUATT against Cul1 gave a z-score of 0.459. For GGUCUUCAGAAUCCUCAAUTT against Ap1g2, the z-score was -0.4. In the case of GCAGAUGAUACCUGGGCAATT against Mtmr14, the z-score is reported as 2.68 (active). Work on CGGUGGUCACUGUGAAAUGTT against Nr1h5 yielded a z-score of 0.0152. GGAUAAACGGACAGGCCCATT against Socs2 showed a z-score of 0.282. Work on CCAAAGAUGCUCCUCACCUTT against Olfr197 yielded a z-score of -0.158. With “GGUGACAUAUUUGAAGUGGTT against Dmwd” the z-score was -0.000303. In the case of GGCCCUGUUAGUGCUAUACTT against Amh, the z-score is reported as -1.15. For GGAAGAGAGCAGAAAGAAGTT against Trim35, the z-score was -0.135. In the case of CCACGAAGAGCAAGAAAACTT against Gm5941, the z-score is reported as -1.15. Sequence GGGCUGAUGAGCAAAGCAUTT against Setd4 has a z-score of -1.01. In the case of GGUCUAGAGUUACCAUUCATT against Aqp9, the z-score is reported as -0.954. For GGGCGACUUUAGCUUUUAUTT against Pced1b, the z-score was 2.51 (active). In the case of GGAAAAUGUAAACAAGUACTT against Xpo5, the z-score is reported as -0.595. CCUUCUGUAGUUGGAAUCATT against Them5 showed a z-score of 1.41. With CCCUUCUCCACCUGAGAGUTT against Orm3 the z-score was -2.25 (active). In the case of GGACAACAGUGGAAGGCUCTT against Serpinb1a, the z-score is reported as 0.841. GGGUGUGGCUGACUUUGAUTT against Otof showed a z-score of -0.429. For GGAGGACCAAGAGGACAUUTT against Tbl3, the z-score was 0.468. For GGCUUGCUAAAGGAUGGGATT against Coq8b, the z-score was 0.0536. “GAACAUGGAAAGCAGCAUUTT against Lce1m” showed a z-score of -0.757. GGAAAAAGAGUCCUUCAUGTT against Minar2 showed a z-score of 1.19. With GCUGAACCAAACCCAAAUGTT against Snph the z-score was 0.00664. For GGCUUCUACCUUCGAGACUTT against Carns1, the z-score was -2.3 (active). With GGCACAGACCUCACAGUUATT against Olfr64 the z-score was 0.534. For GGAGAAAGUUUUGGAAAAATT against Slc24a5, the z-score was -0.622. With GGCAAAGAUAAUAAAGCUATT against Xpo1 the z-score was -0.967. Sequence GGACGCGGGAAAAAUGUUCTT against Hnrnpab has a z-score of 1.37. In the case of GGCCUAGGGAAAGCUAUGGTT against Nat8f3, the z-score is reported as -2.57 (active). GGUGGCACAUAAGAAAUCCTT against Trim66 gave a z-score of -1.61. With CGACUCCCACCUUUAGGAGTT against Nkx2-5 the z-score was 2.5 (active). Sequence GGAAGAGUGACUUGUGCAATT against Slc28a2 has a z-score of 0.0125. With GGAGCUCUCGAAGGAUUGUTT against Eda2r the z-score was -0.768. GGCUGGUGCUGAAUAUCUUTT against Bnip5 gave a z-score of 0.507. Work on GGAUCCUGGAUAAUCUGGGTT against Plscr1 yielded a z-score of -1.35. For GGUGACUGUCCUGAACUAUTT against Prr5l, the z-score was 1.7. For CCUGAAAGAAAAGAAGGACTT against Ptms, the z-score was 0.107. In the case of GGAUGAGAGAAAGUUACCCTT against Tspo2, the z-score is reported as -2.78 (active). Work on GCCUGUUCCGCCAUUCAUGTT against Flii yielded a z-score of -0.2. CCUCCAGUUCAGAAUUCUATT against Surf4 showed a z-score of 0.634. CCUAGAAAGAGGACUCAGATT against Abhd12 gave a z-score of -0.293. For GGAGAUAAUUGGUUUACAGTT against Vmn1r23, the z-score was -0.647. In the case of GGCGUACGUAGACAAGUACTT against Scaf11, the z-score is reported as -2.23 (active). With GCUUUUACCGUUACGUCUUTT against Uggt1 the z-score was 2.18 (active). CCGGAGUAACUCUCUAACATT against Apbb3 showed a z-score of -0.291. In the case of GGUGAUAUAGCUAUUUUCUTT against Fbxw11, the z-score is reported as 0.711. For GUCACUCUUUUUUAUGGAATT against Olfr485, the z-score was -1.48. Sequence GGUGGAAGAGGUCAAAUAATT against Denr has a z-score of 1.05. GGAGAAGAUGAUUAAGACCTT against Anp32b gave a z-score of 0.51. In the case of GGCAAGGAGGAUGACAAAATT against Rnf113a2, the z-score is reported as 0.416. For GGCUGUGGAAGUGCAGAACTT against Dnmt3a, the z-score was -2.53 (active). In the case of CCGCCGAUCUACUAGUGGUTT against Slc6a2, the z-score is reported as 0.46. Work on GCUACUUCGGGAAUUUUACTT against Ttc21a yielded a z-score of -1.16. Work on CCUCCAGAGUAUUGUCUAGTT against Ppfia3 yielded a z-score of 1.26. With GCACUAGCAGACUAGGUGATT against Zbtb26 the z-score was -2.07 (active). With GGAUGGGUCAAUGUUCUACTT against V1rb6 the z-score was 0.232. With GGAUCUAUAAGGACUACAUTT against Bmp7 the z-score was 4.01 (active). For CCGUCAUCACUGAUCAGUUTT against Olfr684, the z-score was 2.7 (active). With GCUAGUUUAAGAGACUUUGTT against Nfatc2ip the z-score was 0.234. In the case of GGAUGUGCACGAAGGACAGTT against Cdh2, the z-score is reported as 2.09 (active). GGGUUUUUGAUGAUGAUUCTT against Htatsf1 showed a z-score of -0.66. Sequence GGACCUAAGGGAUCUAUUGTT against Col5a3 has a z-score of 0.000962. Work on GGCAGGCAGAAGGCUUUUUTT against Olfr228 yielded a z-score of 1.07. “GGUUCACAUGUACAUUAAATT against Cracd” showed a z-score of -0.156. With GGCCUUGUUUUUAAGUAAATT against Atp12a the z-score was -0.178. GGAAAUAUUGAUGCUGCUGTT against Ttc39a gave a z-score of 1.09. Work on CCAGCUCUCGAUUCCAUCATT against Fem1a yielded a z-score of 0.615. With GGGCCAAUAAAGCAACUGCTT against Laptm5 the z-score was 0.704. GGGAGGGUGUGCAAAAGUUTT against Arl4d gave a z-score of 1.26. For GCCACUUCCGGUCAACUAUTT against Cog1, the z-score was 0.801. GCUCAUGAUCAUAUCAUGATT against 1810055G02Rik gave a z-score of 0.647.
